In PubChem BioAssay (NCATS):
Inconclusive results are not listed. Entries that show only a call come without a potency. Activity calls are given as the source filed them. Calls come from the whole dose curve; as a rule, active = well fitted curve in the direction sought with a large enough effect; inconclusive = small, poorly fitted or top-dose-only effect, or another doubt; inactive = no such curve, though single readings can be large; an effect the other way counts as inactive or inconclusive.

How the values were obtained:
[1] = qHTS to identify inhibitors of the type 1 interferon - major histocompatibility complex class I in skeletal muscle: primary screen against the NCATS LOPAC collection (AID 1347405); details: iHSKM muscle cells, IFN-b-induced MHC-I HiBiT luminescence, 24 h; series mostly up to 45.9 µM;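 note: lytic HiBiT luminescence reporting HLA-B protein level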
Summary of the method: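 CRISPR-engineered immortalized human myoblasts (C25cl48) with HiBiT fused to endogenous HLA-B*08:01, stimulated with 4 ng/ml IFN-beta. LOPAC compounds tested as a 7-point 1:4.3 titration (top 46 uM final), 24 h at 37 C; lytic HiBiT luminescence read.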

[2] = qHTS to identify inhibitors of the type 1 interferon - major histocompatibility complex class I in skeletal muscle: primary screen against the NCATS Pharmaceutical Collection (AID 1347407); details: human skeletal muscle cells, IFN-b-induced MHC-I HiBiT luminescence, 24 h; series mostly up to 45.9 µM;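 note: luminescence of HiBiT knocked into endogenous HLA-B as interferon-induced MHC class I level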
Summary of the method: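 Cells were seeded with 4 ng/ml IFN-beta, incubated 1 h, then dosed with compounds over eight 1:5 steps up to 46 uM final. After 24 h at 37 C, HiBiT lytic reagent was added and luminescence read after 10 min lysis in the dark.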

[3] = qHTS for inhibitors of adenylyl cyclases using a fission yeast platform: a pilot screen against the NCATS LOPAC library (AID 1347410); details: S. pombe CHP2027, fbp1-GFP fluorescence, 18 h, yeast expressing mammalian AC9 and human GNAS; series mostly up to 57.5 µM
Summary of the method: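 Growth medium went into the plates first, then compounds were pinned (final up to 57 µM), then CHP2027 yeast were added. Plates were incubated overnight (18 h) at 30C in the dark, and GFP was measured by laser scanning cytometry.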

| Structure (SMILES) | Potency [1] | Potency [2] | outcome [3] |
| --- | --- | --- | --- |
| Nc1ncnc2c1ncn2[C@@H]1O[C@H](CO)[C@@H](O)[C@H]1O | inactive | inactive | inactive |
| CN(C)CCOC(C)(c1ccccc1)c1ccccn1 (centres undefined) | inactive | inactive | inactive |
| CN(C)CCC=C1c2ccccc2CCc2ccccc21 | inactive | inactive | inactive |
| CCCCN(CCCC)CC(O)c1cc(Cl)cc2c1-c1ccc(Cl)cc1/C2=C/c1ccc(Cl)cc1 (centres undefined) | inactive | inactive | inactive |
| CC1=C(/C=C/C(C)=C/C=C/C(C)=C/C(=O)O)C(C)(C)CCC1 | inactive | inactive | inactive |
| CCN(CC)CCOC(=O)C1(C2CCCCC2)CCCCC1 | inactive | inactive | inactive |
| O=C(O)c1ccccn1 | – | inactive | – |
